Screens as filed in PubChem BioAssay.
Compounds with a hit are over-represented: about 10% of the library has one in this group of screens.
JMJD2A Tudor inh: blocks the human JMJD2A Tudor domain | 390,000 compounds, 4.4% hits | AlphaScreen JMJD2A-Tudor / H3K4me3 peptide binding | Potency, µM (series often up to 114 µM), without a hit: at the top dose activity change, negative = inhibition, usual class: inhibitors | O75164; also: potency is read from the fitted curve at half-maximal effect; % is scaled to controls: 0 for no effect and ±100 for the full control effect; nearly all actives have a fitted effect of over 50% in size
HP1b binding inh: blocks HP1-beta chromodomain binding to methylated histone tails | P83916 | AID 540317 | Potency, µM (highest dose often 114 µM), for the others: at the top dose activity change, negative = inhibition, actives largely listed as inhibitors | 390,000 compounds, 0.56% hits | AlphaScreen HP1-beta / biotin-H3K9me3 peptide binding; also: potency is read from the fitted curve at half-maximal effect; nearly all actives have a fitted effect of over 70% in size
Target sequence (P83916 whole entry, looked up): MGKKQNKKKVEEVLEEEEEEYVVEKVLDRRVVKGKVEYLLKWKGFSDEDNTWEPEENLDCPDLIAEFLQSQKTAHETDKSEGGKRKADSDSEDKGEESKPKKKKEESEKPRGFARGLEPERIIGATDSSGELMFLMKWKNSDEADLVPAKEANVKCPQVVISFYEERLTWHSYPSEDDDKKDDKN
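HP1-beta protein (50 nM final) preincubated 30 min at room temperature with biotinylated H3(1-18)K9me3 peptide (50 nM) in PBS pH 7.4, 0.01% Tween-20, then compound added for 30 min. AlphaScreen streptavidin donor/nickel chelate acceptor beads (10 ug/mL final), 30 min dark, luminescence read.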
G9a inh: inhibitors of human histone lysine methyltransferase G9a | Q96KQ7 | G9a H3K9 monomethylation, AlphaScreen, 2 h | Potency, µM (titrated, usually from 102 µM), inactives show at the highest dose activity, negative = inhibition, actives largely listed as inhibitors | 350,000 compounds, 8.8% hits; also: potency is read from the fitted curve at half-maximal effect; % is scaled to controls: 0 for no effect and ±100 for the full control effect; nearly all actives have a fitted effect of over 75% in size
Target sequence (Q96KQ7 913-1193 limits assumed): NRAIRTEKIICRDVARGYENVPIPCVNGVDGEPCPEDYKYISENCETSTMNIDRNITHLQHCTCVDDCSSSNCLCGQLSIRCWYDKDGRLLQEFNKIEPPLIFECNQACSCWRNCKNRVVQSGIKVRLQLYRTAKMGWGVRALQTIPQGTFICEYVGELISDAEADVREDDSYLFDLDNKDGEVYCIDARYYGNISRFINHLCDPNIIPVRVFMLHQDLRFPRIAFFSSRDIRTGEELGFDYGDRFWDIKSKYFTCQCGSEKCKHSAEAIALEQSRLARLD
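G9a (20 nM) preincubated 15 min RT with compounds, then 500 nM biotinylated H3K9 peptide and 20 uM SAM added; 2 h RT reaction. Monomethyl-H3K9 product detected by AlphaScreen with anti-H3K9me1 antibody, streptavidin donor and anti-rabbit IgG acceptor beads.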
BAZ2B block: BAZ2B (human) inhibition | AlphaScreen BAZ2B-H3K14Ac peptide displacement | Q9UIF8 | 360,000 compounds, 4.4% hits | Potency, µM (titrated, usually from 114 µM), for inactives: at the highest dose activity change, negative = inhibition, usual class: inhibitors | AID 504333; also: potency is read from the fitted curve at half-maximal effect; % is scaled to controls: 0 for no effect and ±100 for the full control effect; nearly all actives have a fitted effect of over 60% in size
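BAZ2B (50 nM) with biotin-H3(5-23)K14Ac peptide (50 nM) in PBS pH 7.4, 0.01% Tween-20, preformed 30 min, then compound 30 min at room temperature; top concentration 110uM. AlphaScreen streptavidin donor/nickel chelate acceptor beads (10 ug/mL final), 20 min dark, signal read.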
Six1-Eya2 blk: inhibitors of human Six1/Eya2 interaction. Q15475+O00167. AlphaScreen GST-Six1/His-Eya2 binding, biochemical; stronger effect = lower value. activity change, % (test concentration not listed). 360,000 compounds, 0.56% hits. AID 651725; in the data active = activity change below about -65%; inconclusive = mostly about -30% to -63%; also: % is scaled to controls: 0 for no effect and ±100 for the full control effect
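GST-Six1 + His-Eya2 (5X stock: 250/500 nM); Tris pH 8.0, 300 mM NaCl, 0.05% BSA, 0.02% Tween 20; GSH donor/Ni acceptor beads; 1 h 37 °C dark; AlphaScreen readout.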
CtBP-E1A blk: blocks the CtBP interaction with E1A; AID 651724; AlphaScreen GST-E1A/His-CtBP binding, 1536-well; stronger effect = lower value; 340,000 compounds, 0.49% hits; activity change, % (concentration not given with the values); in the data active = activity change below about -65%; inconclusive = mostly about -30% to -63%; also: % is scaled to controls: 0 for no effect and ±100 for the full control effect
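Homogeneous bead-based format: GST-tagged E1A captured on glutathione donor beads, His-tagged CtBP on nickel acceptor beads; compounds precede bead addition by 2 h at 37 °C.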
An asterisk follows results filed as active; ? = inconclusive; / = not tested or not shown; [ ] = dose if it differs, or a comment. Unless noted, calls follow the shape of the dose curve; as a rule, active = well fitted inhibition curve with a large enough effect; inconclusive = small, poorly fitted or top-dose-only effect; inactive = no such curve, though single readings can be large or run the other way.

SMILES | JMJD2A Tudor inh | HP1b binding inh | G9a inh | BAZ2B block | Six1-Eya2 blk | CtBP-E1A blk
Nc1nc2nc(-c3ccccc3)cc(=O)n2[nH]1 | ? | 15% | 3%[59 µM] | -16% | 1 | 7
CC(C)(C)S(=O)(=O)c1cnc(-c2ccccn2)nc1N | ? | 17% | / | 79µM* | ? | ?
COc1ccc(CN2CCNC(=O)C2CC(=O)NCCc2cnccn2)cc1C (stereo not given) | -10% | 39% | 79µM* | -23% | -1 | 4
Cc1ccc(NC(=O)N2CCCC2)cc1Cl | 3% | 46% | 7% | -16% | 0 | -9
CCCCn1c(N)c(N(CCOC)C(=O)c2ccc(-n3c(C)ccc3C)cc2)c(=O)[nH]c1=O | 1% | 64% | 45µM* | 5% | -2 | 0
Cn1cnc([N+](=O)[O-])c1SCCO | -12% | 27% | 22µM* | -14% | -9 | -24
Nc1ncnc2c1ncn2[C@@H]1O[C@H](CO)[C@H](O)[C@H]1O | / | / | 28%[12.7 µM] | / | / | /
Cc1cccc(NC(=O)CSc2nnc(NC(=O)CN3CCCCC3)s2)c1 | / | / | 16%[59 µM] | 4% | / | /
c1ccc(COc2ccc(-c3cc4nc(NCCCn5ccnc5)ccn4n3)cc2)cc1 | / | / | / | / | -26 | -14
COC(=O)c1ccccc1-c1ccc(C(c2c(C)[nH][nH]c2=O)c2c(C)[nH][nH]c2=O)o1 | -29% | 1% | 2% | -11% | -2 | -2
O=C(CSc1ccsc1[N+](=O)[O-])NC1CCCC1 | -24% | 5% | 32µM* | -38% | 1 | -16
CC(Oc1ccc(F)cc1)C(=O)NCC1(N(C)C)CCCCC1 (stereo not given) | -12% | 23% | -2%[59 µM] | -7% | / | /
CS(=O)(=O)c1ncc(Cl)c(C(=O)Nc2ccc(N3CCOCC3)cc2)n1 | -7% | 6% | ? | ? | -2 | 8
COCCCN1CN(S(=O)(=O)c2ccc(C)cc2C)c2nc3ccccc3nc21 | -9% | 31% | 32µM* | ? | 3 | /
Cc1cc(C(=O)NC(Cc2c[nH]c3ccccc23)C(=O)O)c(C)o1 (stereo not given) | 7% | 28% | 22%[0.501 µM] | -6% | 8 | 2
O=C1/C(=C/c2cccc(Br)c2)SC(=S)N1CCC(=O)N(CCO)c1ccccc1 | 32µM* | -24% | / | ? | -9 | -3
CCc1ccc(C2NC(=S)NC3=C2C(=O)N(c2ccccc2OC)C(c2ccc(CC)cc2)N3)cc1 (stereo not given) | -23% | 18% | -43%[59 µM] | ? | -4 | -14
CCOc1cccc(CNc2ccc(O)cc2)c1OCc1ccc(Cl)cc1 | 79µM* | -7% | 14µM* | -35%[57.1 µM] | 1 | ?
O=S(=O)(NCCc1ccncc1)c1cc(Br)ccc1F | -4% | 17% | -1%[12.7 µM] | 0% | 4 | -3
O=C(Nc1cccc(C(=O)OCc2cc(=O)n3ccsc3n2)c1)c1ccc(F)cc1 | -1% | 17% | 4%[59 µM] | -6% | / | /
COc1nccnc1NS(=O)(=O)c1ccc(NC(=O)c2cccc(C)c2)cc1 | -11% | 15% | / | 79µM* | -2 | -1
COc1cc2c(cc1OC)C1(NCC2)C(=O)Nc2ccccc21 (stereo not given) | -8% | 9% | -4%[59 µM] | -1% | 1 | -9
c1ccc(OCCOCCN2CCOCC2)cc1 | -4% | 24% | 25% | 11% | 1 | 6
Cc1ccc(S(=O)(=O)NNc2ccccc2)c(C)c1 | 5µM* | -58% | 1µM* | 56µM* | 3 | 12
COC(=O)c1cc(NC2(c3ccccc3)C(=O)c3ccccc3C2=O)cc(C(=O)OC)c1 | -31% | 20% | -36%[59 µM] | -27% | / | /
SMILES | JMJD2A Tudor inh | HP1b binding inh | G9a inh | BAZ2B block | Six1-Eya2 blk | CtBP-E1A blk
CCOC(=O)C1=C(C)NC(C)=C(C(=O)OCC)C1c1cc2ccc(C)cc2[nH]c1=O | -18%[57.1 µM] | -5% | 50µM* | ? | -9 | 1
C/C(=N\Nc1nc2ccccc2[nH]1)c1cc2ccccc2o1 | 45µM* | ? | 45µM* | ? | -6 | -18
Cc1ccc2c(c1)Cc1c(nc(-c3ccc(Cl)cc3)nc1SCC(=O)N1CCCCC1)O2 | -8% | 22% | -34%[59 µM] | -3% | / | /
Cc1ccccc1S(=O)(=O)NC(=O)C1(C)CCN1C(=O)CC1CCCCC1 (stereo not given) | / | / | / | / | 7 | -2
COc1ccccc1C(=O)N1CCN(Cc2c[nH]c3ccccc23)CC1 | 18µM* | ? | -20% | 50µM* | 4 | 2
CCCCNC(=S)Nc1ccccc1F | 16% | 59% | 20% | ? | -6 | 0
ClN=C1C=CC=CC1=NCl | / | / | / | / | -18 | -28
c1ccc(OCc2nnc3n2N=C(c2ccccc2)CS3)cc1 | -14%[11.4 µM] | ? | 7.9µM* | / | -2 | 2
COc1cc(C)ccc1OCCCn1c(-c2ccc(Cl)cc2)nc2ccccc2c1=O | -1% | 57% | 7%[59 µM] | 2% | / | /
COc1ccc(Nc2nc3ccccc3c(=O)[nH]2)cc1 | -13%[11.4 µM] | -4% | 79µM* | -26% | 2 | 6
CCCc1nnc(NC(=O)COc2ccc3c(c2)OCO3)s1 | -11% | -2% | 5% | -17% | -3 | -2
Cc1cccc(C(=O)NC(=S)NCc2ccccc2)c1 | -13% | -2% | / | / | -24 | -4
Cc1ccc(OCC(=O)NCCCNC(=O)c2ccncc2)cc1 | -18% | -4% | 32µM* | 10% | 9 | 3
CCc1c(CN2CCN(c3cccc(C)c3)C(C)C2)csc1C (stereo not given) | ? | 22% | -36%[59 µM] | ? | / | /
Cc1ccc(Nc2nnc(SCC(=O)NCC3CCCO3)s2)cc1C (stereo not given) | -17% | 31% | / | / | -68* | -77*
CCCCCCCC/C=C\CCCCCCCC(=O)NCCc1ccc(O)c(O)c1 | 35µM* | -12% | ? | -8% | -3 | -9
C=CCSC1=N/C(=C\c2ccc(C(=O)O)cc2)C(=O)S1 | 6% | -5% | 45µM* | -29% | -2 | 0
Cc1cc(-c2cccc([N+](=O)[O-])c2)nc2ccccc12 | -4% | 26% | 13µM* | -7% | -5 | 2
Fc1cc2[nH]c(=S)[nH]c2cc1Cl | -11% | 8% | 6.3µM* | -2% | 2 | 4
O=C(CSc1ccc2c(c1)OCCO2)Nc1ccc(Br)cn1 | 8% | 57% | 45µM* | 6% | -1 | -3
Cn1c(=O)c(C(=O)CN2CCc3ccccc32)c(N)n(Cc2ccccc2)c1=O | 50µM* | -4% | 35µM* | 6% | 1 | 1
